Source: PubChem BioAssay (NCI)
“And” between values parts separate entries of the source, which are not always exact repeats. Identical values can stand only once. This is part of a sample that, as a whole, favours compounds with a hit. Of some 83,000 tested, about 20% had one in any assay.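 A percent growth of 40 corresponds to 60% growth inhibition; 0 means no net growth; -100 means all cells died. Active threshold: below 10.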 The source made the active and inactive calls.

Key:
Experiment in all cases: NCI-60 one-dose screen, 48 h (100 = growth as untreated, 0 = no growth, -100 = all killed)
Settings in all cases: 10 µM unless noted
[1] = tested on: NCI-H23 lung
[2] = tested on: NCI-H226 lung
[3] = tested on: NCI-H322M lung
[4] = tested on: HOP-62 NSCLC
[5] = tested on: NCI-H460 lung
[6] = tested on: HOP-92 NSCLC
[7] = tested on: NCI-H522 lung
[8] = tested on: A549/ATCC NSCLC
[9] = tested on: 786-0 renal
[10] = tested on: COLO 205 colon
[11] = tested on: DU-145 prostate
[12] = tested on: K-562 leukemia
[13] = tested on: MALME-3M melanoma
[14] = tested on: MDA-MB-231 breast
[15] = tested on: RXF 393 renal
[16] = tested on: SF-268 CNS
[17] = tested on: SF-295 CNS
[18] = tested on: SF-539 CNS
[19] = tested on: UACC-257 melanoma
[20] = tested on: M14 melanoma

| SMILES | growth [1] | growth [2] | growth [3] | growth [4] | growth [5] | growth [6] | growth [7] | growth [8] | growth [9] | growth [10] | growth [11] | growth [12] | growth [13] | growth [14] | growth [15] | growth [16] | growth [17] | growth [18] | growth [19] | growth [20] |
| --- | --- | --- | --- | --- | --- | --- | --- | --- | --- | --- | --- | --- | --- | --- | --- | --- | --- | --- | --- | --- |
| NC(N)=NC(N)=NCCCc1ccco1 | 105% (inactive) | 111% (inactive) | 105% (inactive) | 101% (inactive) | 108% (inactive) | 95.4% (inactive) | 93.6% (inactive) | 102% (inactive) | 112% (inactive) | 111% (inactive) | 115% (inactive) | 96.8% (inactive) | 96.4% (inactive) | 107% (inactive) | 114% (inactive) | 94.1% (inactive) | 93.9% (inactive) | 103% (inactive) | 99.8% (inactive) | 111% (inactive) |
| O=[N+]([O-])c1ccc(S(=O)Cc2ccccc2)c([N+](=O)[O-])c1 (stereo not given) | 71.8% (inactive) and 82.7% (inactive) | 24.9% (inactive) | 99.5% (inactive) | 109% (inactive) and 47.2% (inactive) | 99.8% (inactive) and 103% (inactive) | 56.6% (inactive) and 7.51% (active) | -98.3% (active) and -79% (active) | 83.2% (inactive) and 40.6% (inactive) | 84.2% (inactive) and 51.2% (inactive) | -98.2% (active) and -92.3% (active) | 79.3% (inactive) and 70.5% (inactive) | 25.9% (inactive) | -61.7% (active) and -33.4% (active) | 74.6% (inactive) and 82.1% (inactive) | -36.6% (active) and -28.2% (active) | 86.6% (inactive) and 88.5% (inactive) | 95.9% (inactive) | 90.7% (inactive) and 46.3% (inactive) | 37% (inactive) and 69.3% (inactive) | 55.8% (inactive) and 31.7% (inactive) |
| O=C1/C(=C/c2ccc(-c3cccc(C(F)(F)F)c3)o2)SC(=S)N1CCc1ccc(O)cc1 | 85% (inactive) | 101% (inactive) | 90.3% (inactive) | 88.9% (inactive) | 72.4% (inactive) | 63.5% (inactive) | 4% (active) | 75% (inactive) | 17.9% (inactive) | -3.13% (active) | 12.8% (inactive) | 20.6% (inactive) | 71.6% (inactive) | 90.5% (inactive) | 82.2% (inactive) | 56.8% (inactive) | 96.6% (inactive) | 76.2% (inactive) | 95% (inactive) | 57.5% (inactive) |
| O=c1ccc2nc(-c3ccccn3)nn(-c3ccccc3)c-2c1 | 89.5% (inactive) | 90.1% (inactive) | 102% (inactive) | 93.4% (inactive) | 109% (inactive) | 36.8% (inactive) | -45% (active) | 101% (inactive) | 53.6% (inactive) | -59.4% (active) | 91% (inactive) | -8.79% (active) | -20.6% (active) | 68.4% (inactive) | 65% (inactive) | 98% (inactive) | 96.3% (inactive) | 103% (inactive) | 60.3% (inactive) | 90.3% (inactive) |
| CCOC(=O)C1=C(C)N=C2SC=C(c3ccc(F)cc3)N2[C@H]1c1cn(-c2ccccc2)nc1-c1ccc(Cl)cc1 | 102% (inactive) | 96.4% (inactive) | 88.6% (inactive) | 86.8% (inactive) | 102% (inactive) | 61.6% (inactive) | 83.4% (inactive) | 77.8% (inactive) | 87.6% (inactive) | 107% (inactive) | 104% (inactive) | 102% (inactive) | 100% (inactive) | 88.5% (inactive) | 97.1% (inactive) | 92.4% (inactive) | 99% (inactive) | 101% (inactive) | 81.5% (inactive) | 98.6% (inactive) |
| CC[C@]12CN3CCc4c([nH]c5ccccc45)[C@@](C(=O)OC)(c4cc5c(cc4OC)N(C)[C@H]4[C@@](O)(C(=O)OC)[C@H](OC(C)=O)[C@]6(CC)C=CCN7CC[C@]54[C@@H]76)CC(C3)[C@H]1O2 (stereo not given in full) | 21.1% (inactive) | 42.6% (inactive) | 41% (inactive) | 50.9% (inactive) | -27.3% (active) | 9.26% (active) | -5.19% (active) | 20.9% (inactive) | 19.6% (inactive) | -49.9% (active) | -21.8% (active) | 16.6% (inactive) | 56.1% (inactive) | -28.8% (active) | 10.2% (inactive) | 26.4% (inactive) | -22.9% (active) | 2.86% (active) | 42.3% (inactive) | -29.3% (active) |
| COc1cc(CNC(=O)CCCC/C=C/C(C)C)ccc1O | 101% (inactive) | 94.2% (inactive) and 92.4% (inactive) | 124% (inactive) and 88.7% (inactive) | 89% (inactive) and 104% (inactive) | 106% (inactive) and 114% (inactive) | 84.4% (inactive) | 83.1% (inactive) and 75.5% (inactive) | 106% (inactive) and 115% (inactive) | 107% (inactive) and 101% (inactive) | 101% (inactive) and 111% (inactive) | 112% (inactive) and 120% (inactive) | 84.1% (inactive) and 93.3% (inactive) | 154% (inactive) and 95.6% (inactive) | 85.1% (inactive) and 83.3% (inactive) | -46.1% (active) and 98.6% (inactive) | 84.9% (inactive) and 91.6% (inactive) | 128% (inactive) and 107% (inactive) | 95.6% (inactive) and 90.7% (inactive) | 119% (inactive) and 112% (inactive) | 117% (inactive) and 99.5% (inactive) |
| O=C1c2cc3c(cc2-c2c1c1ccc(Cl)cc1c(=O)n2CCCn1ccnc1)OCO3 | -38.2% (active) | 1.03% (active) | 10.5% (inactive) | 5.44% (active) | 2.4% (active) | -2.88% (active) | -26.1% (active) | 19.6% (inactive) | -40.9% (active) | 14.5% (inactive) | -42.2% (active) | 1.87% (active) | -24.6% (active) | 46.4% (inactive) | -36.7% (active) | 8.11% (active) | -10.1% (active) | -50.3% (active) | -3.1% (active) | -28.6% (active) |
| COc1ccc(Cl)cc1Nc1nc(C(F)(F)F)ccc1C(=O)N/N=C/c1ccc(N(C)C)cc1 | 95.4% (inactive) | 105% (inactive) | 80.8% (inactive) | 73.6% (inactive) | 143% (inactive) | 85.4% (inactive) | 105% (inactive) | 97% (inactive) | 76% (inactive) | 92.2% (inactive) | 117% (inactive) | 122% (inactive) | 92.2% (inactive) | 72.9% (inactive) | 75.6% (inactive) | 107% (inactive) | 154% (inactive) | 115% (inactive) | 110% (inactive) | 81.3% (inactive) |
| O=C(Nc1ccccc1C(=O)N/N=C(\c1ccccc1)c1ccccn1)c1ccccc1 | 24.9% (inactive) | 18.1% (inactive) | 29.1% (inactive) | 9.93% (active) | -0.498% (active) | 34.9% (inactive) | 0.831% (active) | 9.7% (active) | 9.15% (active) | 5.09% (active) | 14.1% (inactive) | 12.5% (inactive) | 35.1% (inactive) | 22.5% (inactive) | 21.4% (inactive) | 15.5% (inactive) | 17.9% (inactive) | 8.36% (active) | -10.4% (active) | -12.9% (active) |
| Cc1ccc(-c2nc(C#N)c(S(=O)(=O)N(C)C)o2)cc1 | 89.2% (inactive) | 103% (inactive) | 91.1% (inactive) | 96.7% (inactive) | 110% (inactive) | 103% (inactive) | -0.0776% (active) | 102% (inactive) | 96.4% (inactive) | 16.7% (inactive) | 103% (inactive) | 12.3% (inactive) | 52.6% (inactive) | 88.1% (inactive) | 105% (inactive) | 104% (inactive) | 100% (inactive) | 102% (inactive) | 94.8% (inactive) | 64.3% (inactive) |
| CCOC(=O)c1ccc(Nc2ncnc3c2cnn3-c2cccc(F)c2)cc1 | 110% (inactive) | 94.6% (inactive) | 102% (inactive) | 93.7% (inactive) | 102% (inactive) | 90.6% (inactive) | 91.9% (inactive) | 102% (inactive) | 104% (inactive) | 113% (inactive) | 106% (inactive) | 96.7% (inactive) | 103% (inactive) | 93.3% (inactive) | 105% (inactive) | 94.2% (inactive) | 100% (inactive) | 98.5% (inactive) | 99.6% (inactive) | 99.1% (inactive) |
| O=C(O)C1C2CCC1C(O)C2 (stereo not given) | 99.1% (inactive) and 99.6% (inactive) | 94.5% (inactive) | 115% (inactive) and 97.6% (inactive) | 87.9% (inactive) and 112% (inactive) | 112% (inactive) and 111% (inactive) | 108% (inactive) and 97.6% (inactive) | 87.6% (inactive) and 98.6% (inactive) | 102% (inactive) and 100% (inactive) | 98.2% (inactive) and 96.5% (inactive) | 102% (inactive) and 106% (inactive) | 100% (inactive) and 108% (inactive) | 107% (inactive) and 92.7% (inactive) | 109% (inactive) and 86.3% (inactive) | 103% (inactive) and 113% (inactive) | 111% (inactive) and 116% (inactive) | 97.7% (inactive) and 101% (inactive) | 108% (inactive) and 121% (inactive) | 94.9% (inactive) and 101% (inactive) | 100% (inactive) and 103% (inactive) | 98.8% (inactive) and 95.4% (inactive) |
